Source: PubChem BioAssay
GalR3 antagonist: GalR3 antagonists in HEK293 cells, primary screen, cell-based, fluorescence readout. Galanin receptor type 3 (Homo sapiens), O60755. HEK293 GalR3-CNG cAMP membrane potential fluorescence; galR3 body fused to GalR1 C-terminus. inhibition, % at 3 µM. 0.44% of 360,000 active. AID 651719, 2012;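 active = inhibition above the screen-wide average plus 3 SD, cut at about 13% in these data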;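 also: forskolin and galanin both at EC90 stimulate the cells; cAMP rise reported by CNG channel membrane potential dye signal; 0% = forskolin plus galanin with DMSO and 100% = forskolin alone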
Target sequence (O60755 1-299 limits assumed): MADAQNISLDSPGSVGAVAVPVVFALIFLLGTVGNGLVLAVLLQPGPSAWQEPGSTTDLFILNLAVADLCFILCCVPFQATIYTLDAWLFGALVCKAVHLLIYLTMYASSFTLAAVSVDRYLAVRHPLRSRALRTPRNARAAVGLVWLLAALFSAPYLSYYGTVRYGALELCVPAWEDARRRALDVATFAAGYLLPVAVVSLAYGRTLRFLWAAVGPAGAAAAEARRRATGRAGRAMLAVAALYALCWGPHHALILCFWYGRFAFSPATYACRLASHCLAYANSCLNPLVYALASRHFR
Cardio protect: cardioprotection against H2O2-induced cell death, primary screen, uHTS, H9c2 cells, ATPLite luminescence; H9c2 cardiomyocytes, H2O2 injury protection, 2 h; protection from H2O2 cell death, % at 20 µM; 0.63% of 360,000 active;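 active = compounds giving at least 50% protection of heart cells from peroxide-induced death in the single-dose screen, raw or plate-pattern-corrected value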;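 also: 0% = DMSO wells with peroxide and 100% = DMSO wells without peroxide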
COUP-TFII inh: NR2F2 transcriptional activity inhibitors, primary screen, cell-based, luciferase reporter, HEK293T, luminescence; AID 686940, 2013; COUP transcription factor 2 (Homo sapiens), P24468; 0.7% of 370,000 active; HEK293T NGFI-A luciferase reporter; inhibition, % at 8.6 µM;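 active = inhibition above a per-plate cutoff, mean inhibition of test wells between control levels plus 3 SD, cut at about 38% in these data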;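 also: cells cotransfected with COUP-TFII expression vector driving the NGFI-A reporter; 0% = median of COUP-TF2 test wells and 100% = reporter-only cells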
Target sequence (P24468 whole entry, looked up): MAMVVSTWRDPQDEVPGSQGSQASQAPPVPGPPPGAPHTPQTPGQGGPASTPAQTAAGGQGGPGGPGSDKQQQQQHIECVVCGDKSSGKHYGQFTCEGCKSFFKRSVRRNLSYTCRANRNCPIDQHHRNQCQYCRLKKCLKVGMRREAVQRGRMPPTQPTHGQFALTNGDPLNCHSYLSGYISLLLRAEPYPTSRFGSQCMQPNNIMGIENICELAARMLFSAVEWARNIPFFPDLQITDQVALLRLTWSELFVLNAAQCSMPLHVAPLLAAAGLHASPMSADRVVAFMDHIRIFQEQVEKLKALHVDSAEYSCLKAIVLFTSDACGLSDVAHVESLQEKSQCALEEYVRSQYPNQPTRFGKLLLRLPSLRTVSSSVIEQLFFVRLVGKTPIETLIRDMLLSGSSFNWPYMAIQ
SMARCA2 activ: SMARCA2 (BRM) function activators, primary screen, cell-based, luminescence, high throughput; MG213 cells, MMTV-luciferase reporter, dexamethasone, overnight; activation, % at 9.1 µM; 1% of 370,000 active; AID 652017, 2013; in the data active = activation above about 7.8%;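 also: 0% = vehicle wells and 100% = reference activator wells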
Gli-Sufu block: Gli-Sufu pathway antagonists, primary screen, luciferase luminescence, Sufu-KO-LIGHT cells, uHTS. Sufu-KO-LIGHT fibroblasts, Gli luciferase reporter luminescence. inhibition, % at 5 µM. 0.74% of 340,000 active;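 active = inhibition above about 55%, limit read from the data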;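 also: 0% = DMSO-treated cells and 100% = wells with medium but no cells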
GAA850 FXN act: FXN promoter activators, primary screen, cell-based, luciferase luminescence, HEK293 lucGAA850; 0.56% of 360,000 active; AID 540364, 2011; HEK293 lucGAA850 FXN promoter luciferase reporter, 24 h; percent of 10 µM SAHA response; activation, % at 6 µM;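 active = activation above the average of all compounds screened plus 3 SD, cutoff fixed separately per campaign, cut at about 7.5% in these data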;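 also: 0% = DMSO wells and 100% = 10 µM SAHA wells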
Gal4-VP16 ctr: Gal4-VP16 luciferase reporter inhibitors, counter-screen for COUP-TFII antagonist project, cell-based, luminescence, HEK293. shares compounds with COUP-TFII inh. inhibition, % at 8.5 µM. 25% of 2,500 active; in the data active = inhibition above about 13%
COUP-TFII conf: NR2F2 transcriptional activity inhibitors, confirmation, cell-based, luciferase reporter, HEK293, triplicate; shares compounds with COUP-TFII inh; HEK293 NGFI-A luciferase reporter, luminescence; AID 687008, 2013; inhibition, % at 8.5 µM; 45% of 2,500 active;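 active = mean inhibition over three repeats above a set limit taken from the earlier primary screen, cut at about 38% in these data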;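 also: 100% = cells given the luciferase reporter alone without the COUP-TF2 vector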
* marks the source's active call; other numbers are inactive results; / = no result shown; ! = a repeat was not active. A selection: hits, their analogues and other compounds. The true share with any hit is near 3.4%.

SMILES	GalR3 antagonist	Cardio protect	COUP-TFII inh	SMARCA2 activ	Gli-Sufu block	GAA850 FXN act	Gal4-VP16 ctr	COUP-TFII conf
COc1ccc(C2CC(c3ccccc3)=NN2S(=O)(=O)c2ccccc2)c(OC)c1 (centres undefined)	-4.3	-10.7	-15.6	-3.3	14.8	2.4	/	/
CC1CC(=O)C(C(C2=C(O)CC(C)CC2=O)c2ccccc2)=C(O)C1 (centres undefined)	-3.2	-0.8	2.5	-0.8	-20.7	1.9	/	/
Cc1cccc(-n2ncc3c2CCCC3NC(=O)c2cccs2)c1C (centres undefined)	-6.1	-7.8	43.8*	-6.2	/	-3.0	-2.0	25.2
COc1ccc(C(=O)N2CCN(C3CCC(c4ccccc4)CC3)CC2)cc1OC (centres undefined)	10.8	4.7	41.2*	-4.9	7.2	-1.0	9.7	18.3
Cc1cc(C)n(CCN(C)c2nc3nonc3nc2NC2CC2)n1	1.4	1.0	11.0	-2.9	1.4	-0.1	/	/
COc1ccc(C2CC(=O)c3c(C)nc(N4CCN(Cc5ccccc5)CC4)nc3C2)cc1OC (centres undefined)	-5.3	-13.9	61.6*	-4.5	18.1	-0.5	8.4	39.1*
NC(=O)C1CCN(C2=C(NS(=O)(=O)c3ccc(Br)cc3)C(=O)c3ccccc3C2=O)CC1	-3.0	5.3	3.5	-2.2	11.7	-1.8	/	/
Cc1cc(C)cc(-n2ncc3c2CCCC3NC(=O)c2cc(C)n(C)n2)c1 (centres undefined)	-0.7	-6.9	7.5	0.4	-32.1	-2.1	/	/
Cc1ccc(C)c(N2CCN(C(=O)C3CCN(S(=O)(=O)c4c(C)noc4C)CC3)CC2)c1	-7.8	-5.6	53.4*	-4.7	24.3	-1.5	-4.1	32.8
Cc1nnc(NC(=O)c2sc3ccccc3c2Cl)s1	-5.9	-23.4	-41.3	4.9	-55.9	3.7	/	/
CCN(CC)c1nc(C=Cc2ccc(N(C)C)cc2)c2nccnc2n1	-4.4	3.9	87.9*	-6.4	/	1.7	-11.7	-4.4
CC(=O)c1ccc(S(=O)(=O)N2CCN(CCOc3ccc(Br)cc3)CC2)cc1	-5.9	-16.3	63.0*	-5.7	10.4	-0.9	9.3	49.7*
Cn1c2ccccc2c(=O)c2cc(C#Cc3cccc(N)c3)ccc21	/	11.4	/	/	-29.2	0.2	/	/
CC[n+]1c(/C=C/c2ccc(N(C)C)cc2)ccc2ccccc21	8.0	-21.7	68.1*	-10.3	87.9*	-10.0	28.9*	91.0*
COc1ccc(CCNC(=S)c2ccccc2)cc1OC	-7.2	-10.9	38.3*	-6.6	7.5	-0.7	4.5	22.4
Cc1c(C=O)c2ccccc2n1CCOc1ccccc1F	-13.3	-10.8	45.0*	-5.3	34.4	0.0	-6.1	23.5
O=C(CSc1nc2nc(-c3cccs3)cc(C(F)(F)F)c2c(=O)[nH]1)C(F)(F)F	-10.3	2.8	38.1*	0.4	17.9	5.0	-3.2	36.5
CCCC1CCC2(CC1)CCC2OC(=O)Nc1ccc(C)cc1 (centres undefined)	/	/	-15.9	/	/	/	/	/
Cc1cc(O)c(N=Nc2ccc(C(=O)O)cc2)cc1C	-3.6	-2.7	-39.8	1.9	-90.7	4.6	/	/
CN(CCCNC(=O)c1cc2c(Cl)nc3ccccc3c2s1)Cc1ccccc1	-5.8	1.5	-2.5	6.6	32.6	0.5	/	/
Cc1c(C(=O)OCC2CCCO2)[nH]c2c1C(=O)CC(c1ccc(N(C)C)cc1)C2 (centres undefined)	4.6	-9.6	37.5*	-3.6	-8.6	0.3	-15.1	4.9
c1ccc2[nH]c(CNc3nc(N4CCOCC4)nc4c3ncn4-c3ccsc3)nc2c1	/	/	52.3*	/	/	/	20.4*	45.9*
Cc1cc(C(=O)COC(=O)c2ccccc2O)c(C)n1CC1CCCO1 (centres undefined)	-8.2	-23.8	96.6*	-7.8	57.6*	-13.5	89.4*	105.4*
CS(=O)(=O)N(CC(=O)NCCSc1ccccc1)c1ccc2c(c1)OCO2	-2.5	0.7	37.9*	-1.5	2.7	-1.2	-8.7	-7.4
Cn1c(SCC(=O)Nc2ccccc2-c2ccccc2)nnc1-c1ccccc1	/	/	9.8	-3.6	/	/	/	/
SMILES	GalR3 antagonist	Cardio protect	COUP-TFII inh	SMARCA2 activ	Gli-Sufu block	GAA850 FXN act	Gal4-VP16 ctr	COUP-TFII conf
N#CCSc1nnc(-c2sc3ccccc3c2Cl)o1	-5.5	-13.2	52.8*	2.1	-10.5	4.3	5.4	43.8*
CN(C)S(=O)(=O)Oc1ccsc1C(=O)Nc1ccc(Cl)c(Cl)c1	-2.9	-7.5	-1.3	2.5	-12.5	-1.4	/	/
O=C(NCc1cccc(Cl)c1)c1cc(COc2ccc3ncccc3c2)on1	-2.8	-26.7	68.0*	-7.5	37.5	-2.5	0.4	55.1*
COC(=O)C1CN(Cc2cn(Cc3ccc(C)cc3)nn2)CCS(=O)(=O)N1Cc1ccc(Cl)cc1 (centres undefined)	/	/	10.4	-5.3	/	/	/	/
CCCc1ccc(C(=O)O/N=C(\N)c2ccccn2)cc1	-10.6	-17.0	68.0*	-5.6	49.5	-9.4	-30.8	52.8*
O=C(CN1C(=O)c2ccccc2S1(=O)=O)c1ccccc1Cl	-2.5	-9.9	63.1*	-4.4	/	-11.0	10.7	33.9
CCOc1ccc(-n2c(COc3ccccc3)nnc2SCC(=O)Nc2ccc(OCc3ccccc3)cc2)cc1	/	/	3.1	-1.0	/	/	/	/
Clc1ccc(CN2CCN(c3ncc(Cc4ccccc4)cn3)CC2)c(Cl)c1	-6.8	/	20.4	-7.4	/	/	/	/
COc1ccc(NC(=O)c2ccc(S(=O)(=O)N(C)c3ccccc3)cc2)cn1	-5.6	-9.2	41.1*	-5.4	8.5	3.0	-1.6	15.9
CCOC(=O)c1c(-c2ccccc2)oc2ccc(O)c(CN3CCN(C)CC3)c12	-6.5	34.8	37.6*	-2.8	10.4	-6.1	-7.9	19.1
CCN(CC)C(=O)c1ccc(-c2nnc(Nc3ccc(C(=O)N(C)C)cc3)c3ccccc23)cc1	0.4	13.0	-8.6	-2.5	-20.1	-1.2	/	/
OC[C@H]1O[C@@H](n2cnc3c(NC4CCCC4)ncnc32)[C@H](O)[C@@H]1O	3.2	20.0	-51.7	0.4	-0.6	7.0	/	/
